Experimental data as given in PubChem BioAssay (NCI).
This is part of a sample that, as a whole, favours compounds with a hit. Of some 79,000 tested, about 15% had one in any assay. Values without a mark were called inactive. Activity calls are given as the source filed them. Cut-off read from the data, not from the text of the source: active = growth inhibition above about 70%; inactive = the rest.

Experiment: NCI Yeast Anticancer Drug Screen. Data for the cln2 rad14 strain (AID 165);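 note: 0% = growth equal to vehicle treated cultures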
Conditions: S. cerevisiae cln2 rad14 strain, at 5.0 µM (retest, dose inferred, filed as 0.5), active compounds read high
How it was run: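 Growth of compound-exposed yeast (cln2 rad14 genotype) measured and expressed as inhibition relative to vehicle.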

| Compound | growth inhibition |
| --- | --- |
| Cc1ccc2c(c1)CC1(C2)Cc2ccc(C)cc2C1=O (stereo unspecified) | 29% |
| NC1=CC(=O)c2ccccc2C1=O | 9% |
| CCCCC(CC(=O)O)c1ccc(Cl)cc1 (stereo unspecified) | -63% |
| OCCOCCO[P+]1(OCCOCCO)n2c3ccc2C(c2ccccc2)=C2C=CC(=N2)C(c2ccccc2)=c2ccc(n21)=C(c1ccccc1)C1=NC(=C3c2ccccc2)C=C1 | 97% (active) |
| Clc1ccc2[nH]c(-c3ccccc3)c(-c3ccccn3)c2c1 | 81% (active) |
| COc1cc(NS(C)(=O)=O)ccc1Nc1c2ccccc2nc2ccccc12 | 15% |
| COC1/C=C/OC2(C)Oc3c(C)c(O)c4c(c3C2=O)C(=O)C=C(NC(=O)/C(C)=C\C=C\C(C)C(OC=O)C(C)C(O)C(C)C(OC(C)=O)C1C)C4=O (stereo unspecified) | -5% |
| COc1ccc(CN(C)c2c(C)ccc3ccccc23)cc1 | 2% |
| CCOC(=O)c1c(-c2ccccc2)csc1NC(=O)CBr | 3% |
| Nc1nc2nc(I)[nH]c2c(=O)[nH]1 | -8% |
| CC(CN(CC(=O)O)CC(=O)O)N(CC(=O)O)CC(=O)O.[Cl][Pd][Cl] (stereo unspecified) | 14% |
| COC(=O)c1nc(=S)[nH]c(C(=O)OC)c1C(=O)c1ccc2ccccc2c1 | 8% |
| O=C(Nc1ccccc1)OCCc1ccc(Br)cc1 | 1% |
| O=C(CCN1CCCCC1)/C(=C\c1ccc(Cl)cc1)c1ccccc1 | 14% |
| FC(F)(F)c1nc(S)cc(=S)[nH]1 | -2% |
| CCCCC(=O)N/N=C/c1ccc([N+](=O)[O-])s1 | 1% |
